Molecules are shown by their SMILES. Out of some 360,000 compounds screened, about 1,700 (0.47%) were called active. Rule as the data show it: active = activation above about 15%; inactive = the rest. Only a selection was taken, and actives are over-represented in it overall.

The assay in a line: counter-screen for M1 agonists: effect in parental CHO-K1 cells (AID 602248).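 Also: untransfected CHO-K1 host cells lacking M1 receptor as counterscreen.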 The note with it: Fluo-8 calcium fluorescence, at 3 µM, stronger effect = higher value. On the technique in general: A counterscreen serves to expose hits that act by an unwanted route or on another target.
Turning to `CCCCCCCCCCCCn1ccc(=N)cc1`, the activation was 31.4% (active).

Turning to `CCCn1c(C(=O)c2ccccc2OC)nc2ccccc21`, the activation was -0.18% (inactive).

Consider `CN1CCN(C(=S)SCC(=O)Nc2ccc(Cl)cc2C(=O)c2ccccc2)CC1`, for which the activation is 3.53% (inactive).

`CNC(=O)Nc1ccc(C(O)(C(=O)OC)C(F)(F)F)cc1` (stereo not given): the activation is 1.17% (inactive).

As to `CCN1CCN(c2nc3c(c(=O)[nH]2)CCC3)CC1`, the activation is 0.18% (inactive).

In the case of `CC(C)N(CC#CCC1(O)c2ccccc2-c2ccccc21)C(C)C`, the activation was 0.55% (inactive).

As for `O=C1NC(=O)C(CCc2ccccn2)(Cc2cccc(Cl)c2Cl)C(=O)N1c1ccc(Br)cc1` (stereo not given), the activation is 4.3% (inactive).

For `Cc1cc(C(=O)OCC(=O)Nc2c(F)cccc2F)c(C)n1C1CC1`, the activation is 0.33% (inactive).

Consider `N=c1ccccn1Cc1ccccc1`, for which the activation is 15.6% (active).

For `CCOC(=O)CC1=C(C(=O)OCC)C2(C(=O)N1)C(C(=O)OC)=C(N)Oc1ccccc12` (stereo not given), the activation was -0.01% (inactive).

For `O=C(COC(=O)c1ccccc1)Nc1ccc(Cl)cc1C(=O)c1ccccc1`, the activation was 0.05% (inactive).

Regarding `COC(=O)C1=C(c2cccc(OCc3ccccc3)c2)C[C@@H]2CC[C@H]1N2C(=O)NNCc1ccccc1`, the activation is 0.39% (inactive).

As to `O=C(CCNS(=O)(=O)c1ccccc1)Nc1ccc(Cl)cc1C(=O)c1ccccc1`, the activation was 16% (active).

With `CN(C)C(=O)Oc1ccc(OCc2cccc[n+]2C)cc1`, the activation was -0.29% (inactive).

For the compound `CC1=C2C(=O)C3C(CC=C4CC(OC5OC(O)C(O)C(O)C5CO)CCC43C)C2CCC12OC1CC(C)CNC1C2C` (stereo not given), the activation is 1.23% (inactive).

The record behind these values is PubChem BioAssay AID602248 (The Scripps Research Institute Molecular Screening Center, 2012).
